Sampled rows, rich in hits. Any-hit rate of the full collection: about 5.4%.
HPGD block: inhibitors of human 15-hydroxyprostaglandin dehydrogenase (HPGD). P15428. actives 4.3% (n = 150,000). AID 894. Potency, µM, for inactives: at the highest dose activity change, negative = inhibition, actives largely listed as inhibitors. purified HPGD, NADH fluorescence kinetic, PGE2 substrate; active means well fitted inhibition curve with a large enough effect, not every such curve was filed as active; inconclusive means small, poorly fitted or top-dose-only effect, or another doubt; inactive means no such curve, though single readings can be large or run the other way; further: potency means the concentration at half of the fitted maximal effect
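20 nM HPGD preincubated 15 min at room temperature with compound in 50 mM Tris-HCl pH 8, 0.01% Tween 20. Started with 1 mM NAD+ and 30 uM prostaglandin E2; NADH fluorescence (360/450 nm) read 5 times over 30-s intervals, last minus first.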
ALOX12 inhib: 12-hLO (ALOX12) enzyme inhibition; P18054; purified 12-hLO, xylenol orange hydroperoxide absorbance; Potency, µM (highest dose often 57.1 µM), without a hit: at the highest dose activity change, negative = inhibition, hits mostly inhibitors; actives 0.12% (n = 150,000); AID 1452; further: potency means the concentration at half of the fitted maximal effect; nearly all actives have a fitted effect of over 55% in size
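Lipoxygenase turnover measured by absorbance at 573 and 405 nm after Fe-XO development. Human 12hLO 150 nM, arachidonate 40 uM, pH 7.0 Hepes buffer with detergent; 15 min compound preincubation, 30 min reaction.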
PNC inhibitor: inhibitors of perinucleolar compartment assembly | PC3M PTB-GFP, PNC prevalence imaging, 16 h; stronger effect = lower value | actives 3.1% (n = 140,000) | activity change (PNC), negative = inhibition, % at 10 µM | AID 2417;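 active means readout at or below -70, meaning at least 70% loss of cells showing the perinucleolar compartment, a nuclear body marking cancer cells; inconclusive means readout between -30 and a set limit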;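 further: plate controls were DMSO wells for no effect and camptothecin positive control wells for full effect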
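PC3M cells stably expressing PTB-GFP, 750–1000 cells/well, treated 16 h at 37 °C with compound (23 nl of library stock), in duplicate. After paraformaldehyde fixation and Hoechst stain, imaged at 20x; PNC prevalence scored by image analysis.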
IMPase cell inh: cell-permeable inhibitors of inositol monophosphatase (IMPase) | 120,000 tested, under 10 active | inhibition (IP1 accumulation), % at 46.1 µM | CHO-M1 cells, IP1 accumulation, HTRF TR-FRET ratio | P97697; active means well fitted curve in the direction sought with a large enough effect in the signal ratio, not every such curve was filed as active; inconclusive means small, poorly fitted or top-dose-only effect, or a change in a side signal; inactive means no such curve, though single readings can be large or run the other way; the % refers to the signal ratio;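 further: cells stimulated with carbachol in lithium chloride buffer; plate controls were DMSO basal wells for no effect and reference inhibitor wells for full effect; higher means more IMPase inhibition seen as more IP1 and lower FRET ratio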
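Elevated IP1 in lysates lowers TR-FRET signal (665/620 ratio and 620 channel reported). Cells were CHO-M1, given carbachol (50 uM as added) plus 50mM LiCl, pH 7.4, 30 min, 37C; compounds titrated up to 46 uM; AC50 by Hill equation.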
IMPase Li cell: membrane-permeable IMPase blocker, potentiated with lithium; Potency, µM (series often up to 59.4 µM), without a hit: at the top dose activity, negative = IMPase inhibition, actives largely listed as inhibitors; CHO-M1 cells, IP1 TR-FRET (IP-One), carbachol + lithium; actives 0.35% (n = 210,000);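 further: IP1 builds up when IMPase is blocked and the TR-FRET signal falls; potency means the concentration at half of the fitted maximal effect; plate controls were basal vehicle for no effect and high inhibitor control for full effect; nearly all actives have a fitted effect of over 50% in size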
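IP1 accumulation measured by competitive TR-FRET in lysed CHO-M1 cells after 30 min compound exposure at 37C, with a small lithium addition to potentiate weak responses. Hill-equation AC50 from ratio and donor-channel data.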
ALOX15B inhib: 15-hLO-2 (ALOX15B) enzyme inhibition. O15296. purified 15hLO-2, xylenol orange hydroperoxide absorbance. Potency, µM (doses to about 57.1 µM), for the others: top-dose activity change, negative = inhibition, hits mostly inhibitors. actives 0.56% (n = 110,000). AID 881; further: potency means the concentration at half of the fitted maximal effect; nearly all actives have a fitted effect of over 60% in size
Target sequence (O15296 whole entry, looked up): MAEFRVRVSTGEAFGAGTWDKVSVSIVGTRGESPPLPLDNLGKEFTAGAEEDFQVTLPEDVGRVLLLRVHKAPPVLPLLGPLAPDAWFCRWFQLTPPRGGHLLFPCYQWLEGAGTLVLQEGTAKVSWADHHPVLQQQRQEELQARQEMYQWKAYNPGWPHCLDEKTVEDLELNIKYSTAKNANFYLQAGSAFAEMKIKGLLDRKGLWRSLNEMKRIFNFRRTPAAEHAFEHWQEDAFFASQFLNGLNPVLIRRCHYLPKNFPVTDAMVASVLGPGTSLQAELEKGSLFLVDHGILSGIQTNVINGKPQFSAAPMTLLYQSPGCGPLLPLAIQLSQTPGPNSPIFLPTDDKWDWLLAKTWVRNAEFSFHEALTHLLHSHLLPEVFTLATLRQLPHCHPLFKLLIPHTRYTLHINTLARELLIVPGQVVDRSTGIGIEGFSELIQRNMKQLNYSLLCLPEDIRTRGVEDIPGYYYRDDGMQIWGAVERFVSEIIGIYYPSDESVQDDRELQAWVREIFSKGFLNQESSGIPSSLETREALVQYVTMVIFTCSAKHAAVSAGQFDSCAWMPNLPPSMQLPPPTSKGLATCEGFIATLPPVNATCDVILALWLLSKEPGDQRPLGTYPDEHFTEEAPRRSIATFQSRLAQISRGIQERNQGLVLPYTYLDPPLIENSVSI
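Purified human 15hLO-2 (50 nM final) preincubated with compounds 15 min at room temperature in 25 mM Hepes pH 7.5, 0.01% Triton X-100, then 45 uM arachidonic acid added for 90 min; hydroperoxide detected via ferrous/xylenol orange, 573/405 nm absorbance ratio.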
* hit, by the source's call; ? = inconclusive; . = not tested or not shown; ! = repeats disagree; [ ] = dose if it differs, or a comment. Unless noted, the call rests on the fitted dose curve; in most records, active means well fitted curve in the direction sought with a large enough effect; inconclusive means small, poorly fitted or top-dose-only effect, or another doubt; inactive means no such curve, though single readings can be large; an effect the other way counts as inactive or inconclusive. Unless noted, on the % scale 0 is the no-effect control and ±100 the full control effect.

SMILES	HPGD block	ALOX12 inhib	PNC inhibitor	IMPase cell inh	IMPase Li cell	ALOX15B inhib
Cn1nnc(NC(=O)c2ccccc2)n1	1.8%	5.8%	-95.3*	-9.0[0.369 µM]	-1.3%	.
CC(C)=CCC1=C(O)c2ccccc2C(=O)C1=O	-17.0%	-4.6%	.	.	15.9%	-15.2%
COc1ccc2cccc(N3CCN(CCNC(=O)c4ccc(F)cc4)CC3)c2c1	?	-25.8%	.	3.1	2.4%	47.1%
CCc1ccc(C2C(C#N)=C(N)SC(N)=C2C#N)s1	28.2µM*	?	12.8	-12.2	-19.5%[38.3 µM]	?
Cc1ccc(NC(=O)Cn2nnc(-c3ccccc3NC(=O)c3cccs3)n2)cc1	?	4.2%	-87.7*	-2.5	30.0%[38.3 µM]	-22.4%
N#C/C(=C\c1ccc(Cl)cc1Cl)c1nc(-c2cccc(Cl)c2)cs1	.	.	.	-7.2	.	.
O=C(Nc1nnc(C2CCCCC2)s1)c1ccc(Br)s1	2.9%	-2.9%	6.9	8.1	10µM*	0.0%
CCOC(=O)N1CCN(C2CC(=O)N(c3ccccc3)C2=O)CC1 (centres undefined)	-8.3%	-6.3%	-9.9	-0.7	-19.8%[38.3 µM]	-5.8%
CCCc1cc(=O)[nH]c(SCc2nc3ccccc3s2)n1	?	-0.7%	?	-3.7	2.8%[38.3 µM]	9.6%
CC(=O)Nc1ccc(S(=O)(=O)N(c2cccnc2)S(=O)(=O)c2ccc(NC(C)=O)cc2)cc1	11.2µM*	-1.5%	-18.1	?	-0.7%	.
CCOc1ccccc1Nc1nc(-c2ccc(C)cc2)c(CC(=O)O)s1	.	.	.	2.3	.	.
Cc1cc(O)c(C=O)c2c1C(=O)Oc1c(CO)c(O)c3c(c1O2)C(O)OC3=O (centres undefined)	.	.	.	.	-1.0%	.
COCCCn1c(SCC(=O)NC2CCCC2)nnc1-c1ccco1	-14.5%	2.4%	-106.7*	-7.8	2.3%[38.3 µM]	3.7%
Cc1cc(NC(=O)CCc2ccc(S(=O)(=O)N3CCOCC3)cc2)n(-c2ccccc2)n1	-7.5%	-4.6%	-100.0*	3.6	10.4%	.
Cc1ccc(S(=O)(=O)N(C)C)cc1NC(=O)CSc1nc2ccccc2[nH]1	1.2%	-2.7%	2.1	.	-3.4%	.
Cc1cc2nc(-c3ccc(SCC(=O)NC(C)C)nc3)[nH]c2cc1C	.	.	.	.	3.1%	.
O=C(Cn1cnc2ccccc2c1=O)Nc1nnc(SCc2ccccc2)s1	22.4µM*	1.7%	17.4	0.4	1.5%[38.3 µM]	-6.3%
CCN(CC)CCNc1nc2c(c(=O)[nH]c(=O)n2C)n1CC(O)COc1ccc(Cl)cc1Cl (centres undefined)	-19.9%	0.2%	-83.7*	1.8	-11.9%[38.3 µM]	11.9%
CCCCC(CC)COCC1CO1 (centres undefined)	-6.9%	1.1%	.	.	12.4%	-7.5%
O=C(CCCOc1ccccc1)N1CCc2ccccc2C1	?	-4.8%	-8.0	13.4	9.6%[38.3 µM]	-9.9%
Cc1scc(C(=O)NCc2ccco2)c1-c1ccccc1	31.6µM*	-22.2%	?	-1.0	16.3%[38.3 µM]	-24.6%
O=C(O)[C@@H]1[C@@H]2O[C@H]([C@@H](Br)[C@H]2Br)[C@H]1C(=O)O	-16.0%	5.9%[11.4 µM]	.	.	8.0%	9.1%[11.4 µM]
Cc1cnc(NC(=O)COc2cccc3c2OC(C)(C)C3)s1	2.3%	6.4%	-94.7*	2.1	-4.9%[38.3 µM]	-0.8%
COc1ccc2c3c(cccc13)N(C)N=C2C	-15.1%	?	-29.2	8.4	9.7%[38.3 µM]	2.51µM*
CCc1ccccc1OCC(=O)OCC(=O)N1CC(=O)Nc2ccccc21	.	.	.	.	9.6%	.
C/C(=N\Nc1ccc([N+](=O)[O-])cc1)c1ccc(N)cc1	-21.9%	?	27.4	-0.5	26.0%	.
O=C(c1c(Cl)cccc1Cl)N1CCCCCC1	28.2µM*	-2.3%	8.7	-5.2	7.5%[38.3 µM]	11.3%
O=C(c1ccccc1-c1nc(-c2ccc(F)cc2)no1)N1CCCC1	-5.7%	-4.8%	-100.0*	-1.0	-1.8%[38.3 µM]	5.8%
